A short description of assay [1]: CCTE_Shafer_MEA_acute_AB: CCTE's Alamar Blue Assay for Cytotoxicity in the Neural Acute Assay, Shafer Lab (AID 2284069; active = hit-call score of the fitted dose curve at least 0.9, where 1 is the maximum;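 note: active compounds lower the viability signal compared with DMSO wells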). In outline: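 Resazurin reduction (CellTiter Blue, 1:6 in fresh medium) read at ex 544/em 590 nm marks viability loss relative to DMSO. Cells: primary rat cortical neuron networks on microelectrode arrays, treated after baseline recording at 13 or 15 days in vitro.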
(Resazurin is reduced to fluorescent resorufin, in cell work by metabolically active cells.)

Assay [2] is described as follows: CCTE_Shafer_MEA_acute_LDH: CCTE's Lactate Dehydrogenase Assay for Cytotoxicity in the Neural Acute Assay, Shafer Lab (AID 2284086; active = hit-call score of the fitted dose curve at least 0.9, where 1 is the maximum;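 note: active means LDH release rises above DMSO vehicle level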). In outline: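 Released lactate dehydrogenase, read at 490 nm, indicated cytotoxicity after acute 40-min compound treatment of rat cortical neuron networks grown on 48-well MEA plates.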
Assay [3] is described as follows: CCTE_Shafer_MEA_dev_spike_duration_mean: CCTE's Neural Network Formation Assay for Mean Spike Duration, Shafer Lab (AID 2284051).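 For AC50: potency for a decrease in mean network spike duration versus DMSO.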 In outline: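 Spontaneous activity was recorded on days 5, 7, 9 and 12 from rat cortical cultures grown on microelectrode arrays and dosed continuously from day 0, with media and compound renewed after the DIV 5 and 9 recordings. Network-spike duration was collapsed by area under the curve.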

Assay [4] can be described thus: CCTE_Shafer_MEA_dev_network_spike_duration_std: CCTE's Neural Network Formation Assay for Standard Deviation of Network Spike Duration, Shafer Lab (AID 2284052).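 Note: hits are decreases in network spike duration SD versus DMSO vehicle.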 In outline: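 Network spike duration variability was collapsed across recordings on days 5, 7, 9 and 12 by trapezoidal area-under-curve and fitted downward against DMSO. Cultures were rat cortical neurons on PEI-coated MEA plates, dosed continuously from plating, refed with compound DIV 5/9.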

A short description of assay [5]: CCTE_Shafer_MEA_dev_per_network_spike_spike_number_mean: CCTE's Neural Network Formation Assay for Mean Number of Spikes in a Network Spike, Shafer Lab (AID 2284053).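 For AC50: fitted as decrease in spikes per network spike relative to DMSO.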 In outline:
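Mean spike count within each network spike, taken in a 0.05 s window at its peak, was recorded on days 5, 7, 9 and 12 and integrated as trapezoidal area under the curve. Rat cortical cultures on MEA plates received continuous compound from day 0, refreshed at medium changes on DIV 5 and 9.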

Assay [6] is described as follows: CCTE_Shafer_MEA_dev_per_network_spike_spike_percent: CCTE's Neural Network Formation Assay for Percent of Spikes in a Network Spike, Shafer Lab (AID 2284054). Put shortly:
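Primary rat cortical neurons on 16-electrode MEA wells (PEI-coated, laminin at plating), exposed from day 0 with renewal at DIV 5 and 9; spikes within 0.05 s of network-spike peaks over total spikes, AUC across days 5, 7, 9, 12.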

Assay [7] can be described thus: CCTE_Shafer_MEA_dev_AB: CCTE's Alamar Blue Assay for Cytotoxicity in the Neural Network Formation Assay, Shafer Lab (AID 2284083; active = hit-call score of the fitted dose curve at least 0.9, where 1 is the maximum;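 note: resazurin reduction fluorescence as viability of cultured neurons; twelve days of exposure from plating with re-dosing on DIV 5 and 9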). Put shortly: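 Resazurin fluorescence, relative to DMSO, gauges viability after twelve days of exposure that began at plating of rat cortical neurons (1.5 x 10^5 cells/well, 48-well MEA); treatment renewed with full medium exchange on DIV 5 and 9.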

Assay [8] in a line: CCTE_Shafer_MEA_dev_mutual_information_norm: CCTE's Neural Network Formation Assay for Mutual Information Normalization, Shafer Lab (AID 2284091).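 For AC50: mutual information between electrodes summarised as area under curve across four recording days; potency is for a decrease in mutual information relative to DMSO.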 In outline: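 Rat cortical cultures, 48-well MEA, continuous exposure DIV 0–12 with full media/compound change DIV 5 and 9. Readout: inter-electrode mutual information, AxIS adaptive spike detection; AUC across DIV 5/7/9/12 recordings; DMSO baseline, negative fitting direction.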

Assay [9] in a line: CCTE_Shafer_MEA_dev_correlation_coefficient_mean: CCTE's Neural Network Formation Assay for Mean Correlation Coefficient, Shafer Lab (AID 2284093).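 For AC50: well mean pairwise spike train correlation integrated as AUC over recording days 5 to 12; potency fitted for loss of correlation relative to DMSO vehicle wells.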 In outline: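 Primary rat cortical neurons on PEI-coated 48-well MEA plates (16 electrodes/well) were exposed from plating day 0 through DIV12, with compound renewed at DIV5 and 9. Pairwise spike correlations were averaged per well; trapezoidal AUC across DIV5, 7, 9, 12.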

The nature of assay [10]: UKN2_HCS_IMR90_neural_migration: University of Konstanz (UKN) Leist Lab Neural Crest Cell Migration Assay in human induced IMR90 Pluripotent Stem Cells (UKN2) (AID 2284204). As to conditions: actives raise or lower the signal. Put shortly: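 iPSC-derived IMR90 neural crest cells on PLO/laminin/fibronectin were seeded around silicone stoppers; after stopper removal, migration in N2-S medium with EGF and FGF ran 24 h before 24 h chemical exposure. Calcein-AM/Hoechst high-content imaging; bidirectional fit versus DMSO.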

Assay [11] in a line: IUF_NPC1b_proliferation_BrdU_72hr: Leibniz Research Institute for Environmental Medicine (IUF) 72-hour Neural Progenitor Cell Bromodeoxyuridine (BrdU) Proliferation Assay (NPC1b) (AID 2284207). Put shortly:
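hNPC spheres (primary, GW 16-19 fetal cortex), single sphere/well, EGF+FGF medium; 72 h compound, no renewal; BrdU pulse last 16 h; luminescent ELISA; activity vs DMSO baseline; growth-factor withdrawal as positive control.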

The nature of assay [12]: IUF_NPC1a_proliferation_area_72hr: Leibniz Research Institute for Environmental Medicine (IUF) 72-hour Neural Progenitor Cell Proliferation Area Assay (NPC1a) (AID 2284208). Put shortly: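 Single 0.25–0.35 mm human fetal neural progenitor spheres in proliferation medium with EGF and FGF, exposed 72 h from plating without renewal at 37C, pH 7.2-7.6. Sphere area growth measured by automated phase-contrast imaging, relative to DMSO.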

The nature of assay [13]: IUF_NPC1_viability_72hr: Viability Assessment at 72 hours in the Leibniz Research Institute for Environmental Medicine (IUF) Neural Progenitor Cell Proliferation Assay (NPC1) (AID 2284209). In outline:
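Each well receives one 0.3 mm progenitor sphere from fetal brain cortex; test chemical is added at plating and left three days. Viability comes from alamar blue fluorescence, multiplexed with LDH and BrdU readouts in the same well.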

A short description of assay [14]: CCTE_Mundy_HCI_Cortical_Synap_Neur_Matur_NeuriteSpotCountPerNeuriteLength: CCTE's Synaptogenesis and Neurite Maturation Assay in rat cortical cells for Neurite Spot Count per Neurite Length, Mundy Lab (AID 2284210). In outline: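 Rat primary cortical cultures, glia arrested with AraC at DIV 5, were dosed with media change at DIV 7 and fixed at DIV 12. Synaptophysin puncta per MAP2-labelled neurite length were quantified by high-content imaging versus DMSO.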

The nature of assay [15]: CCTE_Mundy_HCI_Cortical_NOG_NeuriteCount: CCTE's Neurite Outgrowth Assay in rat cortical cells for Neurite Count, Mundy Lab (AID 2284212).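 Note: cells fixed about two days after chemical exposure began.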 In outline:
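Neurite number per cell from high-content imaging of betaIII-tubulin immunostaining, with Hoechst nuclear counterstain.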

Assay [16] in a line: UKN5_HCS_SBAD2_cell_viability: Viability Assessment in the University of Konstanz (UKN) Leist Lab Neurite Outgrowth Assay in human iPSC-derived immature Dorsal Root Ganglia Neurons (UKN5) (AID 2284056). Put shortly:
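iPSC-derived immature peripheral neurons (SBAD2) seeded on Matrigel with CHIR99021, SU5402 and DAPT, dosed 1 h later for 24 h. Viability from Hoechst H-33342 and calcein-AM live staining, high-content imaging; bidirectional fit versus DMSO.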

Assay [17] can be described thus: UKN5_HCS_SBAD2_neurite_outgrowth: University of Konstanz (UKN) Leist Lab Neurite Outgrowth Assay in human iPSC-derived immature Dorsal Root Ganglia Neurons (UKN5) (AID 2284070). As to conditions: actives raise or lower the signal. In outline: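 SBAD2 neurons, 24 h compound treatment, calcein-AM neurite area via HCS imaging; DMSO baseline, gain or loss of signal.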

The nature of assay [18]: UKN4_HCS_LUHMES_neurite_outgrowth: University of Konstanz (UKN) Leist Lab Neurite Outgrowth Assay in human LUHMES cells (UKN4) (AID 2284206). As to conditions: actives raise or lower the signal. Put shortly:
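2-day-differentiated LUHMES, 24 h cpd exposure, live calcein-AM + H-33342 stain, HCS fluorescence imaging of neurite area; DMSO = baseline, bidirectional fit.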

The AC50 is the midpoint of the concentration-response curve, whichever way the signal moves.

Several values for one entry are separate records, joined by “and”; a condition that tells them apart may be missing. Equal values may be shown once. Inconclusive results are not listed. Some structures have more than one record in an assay (separate samples or runs), and their calls can disagree. Activity calls are given as the source filed them. Rule for the calls, unless noted: active = hit-call score of the fitted dose curve at least 0.9, where 1 is the maximum; inactive = score below 0.9.

Turning to `O=C1c2ccccc2C(=O)N1SC(Cl)(Cl)Cl`, the AC50 in [1] is 20 µM (active). Also, the outcome in assay [2] was inactive.

As to `CC[C@H](C)[C@H]1O[C@]2(C=C[C@@H]1C)C[C@@H]1C[C@@H](C/C=C(\C)[C@@H](O[C@H]3C[C@H](OC)[C@@H](O[C@H]4C[C@H](OC)[C@@H](O)[C@H](C)O4)[C@H](C)O3)[C@@H](C)/C=C/C=C3\CO[C@@H]4[C@H](O)C(C)=C[C@@H](C(=O)O1)[C@]34O)O2` (tested in a mixture with another compound), the AC50 in assay [3] was 3.01 nM (active) and 0.926 nM (active); in assay [4], 2.28 nM (active) and 0.912 nM (active); in [5] it was 6.69 nM (active) and 2.06 nM (active); in assay [6] it was 259 nM (active); in assay [7], 7.85 µM (active); in assay [8], 2.68 nM (active) and 0.647 nM (active). Further, the half-maximal activity concentration (AC50) was 89.5 nM (active) and 4.11 nM (active) in assay [9]; 3.78 µM (active) in [10]; 8.2 µM (active) in assay [11]; 5.05 µM (active) in [12]; 2.51 µM (active) in [14]; 8.88 µM (active) in assay [15]. Moreover, the result in assay [6], in assay [7], in assay [2] and in assay [13] was inactive.

Regarding `O=C(O)COc1ccc(Cl)cc1Cl`, the outcome in [3], in assay [4], in assay [5], in assay [6], in assay [7] and in assay [9] was inactive. Also, the compound was classed as inactive in [10], in assay [12], in assay [13], in assay [14] and in [15]. In addition, the results for the AC50 in assay [8] and in [11] were 12.1 µM (active) and 50.1 µM (active), respectively.

`Clc1ccccc1-c1nnc(-c2ccccc2Cl)nn1`: the outcome in [1] and in assay [2] was inactive.

Take `O=C(O)C(F)(F)C(F)(F)C(F)(F)C(F)(F)C(F)(F)C(F)(F)C(F)(F)F`: the call in assay [3], in assay [4], in assay [5], in [6], in assay [8] and in assay [9] was inactive. Also, the outcome in [10], in assay [12], in [13], in assay [14] and in [15] was inactive. Also, the AC50 in assay [16] is 768 µM (active); in assay [17], 899 µM (active); in assay [18], 78.1 µM (active); in assay [11], 6.45 µM (active) and 11.7 µM (active).

Take `CNC(=O)CSP(=S)(OC)OC`: the half-maximal activity concentration (AC50) in assay [3] is 50 µM (active); in assay [5], 50 µM (active); in assay [6] it was 50 µM (active) and 15 µM (active); in assay [7], 50 µM (active) and 26.8 µM (active); in assay [8], 50 µM (active); in assay [9], 50 µM (active) and 15 µM (active). The compound was called inactive in assay [3], in assay [4], in [5], in assay [8], in assay [11] and in [12]. Also, the compound was classed as inactive in assay [13], in [14] and in [15].

(Values after PubChem BioAssay (EPA / NIEHS).)
